Screening data deposited in PubChem BioAssay by several laboratories.
An excerpt weighted towards active compounds, which were near 22% of everything screened.
CYP2C9 act = CYP2C9 (human) activation; P11712; recombinant CYP2C9, luciferin-H conversion, luminescence; stronger effect = higher value; factor 1 = untreated enzyme, 0 = blocked; activation factor at 5 µM; 96,000 compounds, 1.4% hits;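 active means activation factor of 2 or more for CYP2C9 at a 5 µM dose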
Target sequence (P11712 whole entry, looked up): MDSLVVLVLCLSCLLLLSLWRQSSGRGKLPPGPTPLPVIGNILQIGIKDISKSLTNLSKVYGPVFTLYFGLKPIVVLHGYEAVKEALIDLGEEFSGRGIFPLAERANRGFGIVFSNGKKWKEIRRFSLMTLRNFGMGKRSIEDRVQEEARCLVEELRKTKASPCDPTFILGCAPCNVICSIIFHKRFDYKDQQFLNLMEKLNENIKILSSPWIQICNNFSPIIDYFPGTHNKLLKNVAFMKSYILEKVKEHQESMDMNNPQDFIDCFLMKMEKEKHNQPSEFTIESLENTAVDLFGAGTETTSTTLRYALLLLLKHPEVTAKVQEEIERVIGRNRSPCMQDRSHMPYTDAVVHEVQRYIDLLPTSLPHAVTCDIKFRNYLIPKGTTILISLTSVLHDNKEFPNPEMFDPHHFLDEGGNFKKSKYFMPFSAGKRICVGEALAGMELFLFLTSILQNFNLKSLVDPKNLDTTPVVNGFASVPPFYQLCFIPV
CYP2C9 inh = inhibitors of human CYP2C9; CYP2C9 Supersomes, luciferin-H conversion, luminescence; inhibition, % at 5 µM; 96,000 compounds, 20% hits;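 active means blocking of liver enzyme CYP2C9 beyond about 50% at 5 µM, limit read from the data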
CYP2C19 inh = inhibitors of human CYP2C19. P33261. CYP2C19 Supersomes, luciferin-H EGE luminescence, 30 min. inhibition, % at 5 µM. 96,000 compounds, 21% hits. AID 778;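 active means CYP2C19 inhibition above a set limit at 5 µM in the primary screen, cut at about 50% in these data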
CYP2C19 activ = increases human CYP2C19 enzyme activity | 96,000 tested, under 10 active | AID 1025 | P33261 | activation factor at 5 µM | recombinant CYP2C19, luciferin-H EGE luminescence; stronger effect = higher value; 0 = fully inhibited enzyme, 1 = untreated enzyme;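 active means activation factor of at least 2 at 5 µM in the primary screen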
Measles CPE = protection of cells from measles virus. Measles virus-infected cells, CPE protection, absorbance. AID 841. protection (pct of control), % at 4 µM. 140,000 compounds, 1.5% hits; in the data active means protection mostly above about 24%, no sharp cut-off; inactive means mostly below about 26%
Large screens that a line does not name were inactive.

CCC(=O)N1CCN(c2ccc(NC(=O)c3ccc(-c4ccccc4)cc3)cc2)CC1	none
Cc1ccc(C(=O)n2c(=S)nc3ccccn32)cc1	none
O=C(c1ccco1)N1CCN(c2ncnc3c2[nH]c2ccccc23)CC1	CYP2C19 inh 67
COc1ccc(-c2nnc(-c3ccc(N)cc3)o2)cc1	CYP2C9 inh 77
OCCN1CCN(C(=S)c2ccc(Cl)c(Cl)c2)CC1	none
COC(=O)c1ccc(CNC(=O)CNc2cc(C(F)(F)F)ccc2N2CCOCC2)cc1	CYP2C9 inh 95
Cc1nc(NC(=O)c2cc3c(C)nn(-c4ccccc4)c3s2)sc1C(=O)Nc1ccccc1	CYP2C9 inh 59
Cc1nc2cccc(C(=O)NCc3ccccc3)c2o1	CYP2C9 inh 62
Cc1cc(C)cc(N(C(=O)c2ccc3c(c2)OCO3)C2C=CS(=O)(=O)C2)c1 (centres undefined)	CYP2C19 inh 53.5
Cn1nc(C(F)(F)F)c(/C=N/OC(=O)c2ccccc2)c1SCc1ccc(Cl)cc1	none
Cc1cc2oc(=O)cc(CSc3nc(N)cc(N)n3)c2cc1C	none
COCCNC(=O)C(C)N(c1ccc(Oc2ccccc2)cc1)S(C)(=O)=O (centres undefined)	CYP2C19 inh 53
Cc1nc2nc3c(cn2n1)C(=O)CC(C)(C)C3	none
CC(C)CC(c1nnnn1C(C)C)N1CCN(c2cccc(Cl)c2)CC1 (centres undefined)	none
O=C(NC1CCCC1)C(c1ccco1)N(Cc1ccccc1)C(=O)c1csnn1 (centres undefined)	CYP2C19 inh 71
O=C(CSc1ccc2ccccc2n1)NCCC1=CCCCC1	none (no result: CYP2C9 act, CYP2C9 inh, CYP2C19 inh, CYP2C19 activ)
Cc1cc(C)nc(SCCC(=O)N(C)C)n1	none
Cc1cc(C)n(-c2nc(-n3nc(C)cc3C)c3c4c(sc3n2)COC(C)(C)C4)n1	CYP2C19 inh 72
O=C(Nc1ccc(Nc2ccccc2)cc1)C1CC1	CYP2C9 inh 50, CYP2C19 inh 59
COc1cc2c(cc1NC(=O)c1cccnc1)oc1ccccc12	none
Cc1cccc(C(=O)NC(=S)Nc2ccc(Cc3ccncc3)cc2)c1	CYP2C9 inh 92, CYP2C19 inh 89
Cc1cc(S(=O)(=O)Nc2ccccc2C(=O)O)ccc1Cl	CYP2C9 inh 73.6
NC(=O)c1ccsc1NC(=O)c1ccc(S(=O)(=O)N2CCCCC2)cc1	CYP2C9 inh 60
COc1cc(NC(=O)CCN2CCN(c3ccccc3F)CC2)cc(OC)c1	CYP2C9 inh 63
CC1Cc2ccccc2N1C(=O)CCS(=O)(=O)c1cccc2nonc12 (centres undefined)	none
CC(=O)c1cccc(NC2c3ccccc3C(=O)N2Cc2ccc3c(c2)OCO3)c1 (centres undefined)	CYP2C9 inh 61
CCc1cccc(OCCCn2ccnc2)c1	none (no result: CYP2C9 act, CYP2C9 inh, CYP2C19 inh, CYP2C19 activ)
c1cncc(-c2nnc(SCc3nc4ccccc4[nH]3)o2)c1	CYP2C19 inh 70
O=C(CSc1nnc(COc2ccc(Cl)cc2)o1)N1c2ccccc2CCc2ccccc21	CYP2C9 inh 74
COc1cc(NC(=O)CSc2nccc(C)n2)c(C)cc1[N+](=O)[O-]	none (no result: CYP2C9 act, CYP2C9 inh, CYP2C19 inh, CYP2C19 activ)
Cc1cc(/C=C(\C#N)c2nc3ccccc3[nH]2)c(C)n1C	none (no result: CYP2C9 act, CYP2C9 inh, CYP2C19 inh, CYP2C19 activ)
CC(NC(=O)c1ccc(CS(=O)(=O)Cc2ccccc2F)o1)c1ccc2c(c1)OCCO2 (centres undefined)	none (no result: CYP2C9 act, CYP2C9 inh, CYP2C19 inh, CYP2C19 activ)
Cc1cccc(Nc2nc(N)nc(CN3CCN(c4ccc(F)cc4)CC3)n2)c1	CYP2C9 inh 59, CYP2C19 inh 55
COc1ccc(N2CCN(CC(=O)Nc3c(C)cc(C)cc3C)CC2)cc1	none
CN(C)CCN(Cc1ccccc1)c1nccc(N(C)C)c1C#N	none
Cc1ccccc1NS(=O)(=O)c1cc(C(=O)NCCC2=CCCCC2)ccc1C	none
CN(CC(=O)Nc1ccccc1Cl)C(=O)CSc1ncc(C(F)(F)F)cc1Cl	none (no result: CYP2C9 act, CYP2C9 inh, CYP2C19 inh, CYP2C19 activ)
COC(=O)c1nn(-c2cccc(C(F)(F)F)c2)c(=O)cc1Sc1ccccn1	CYP2C9 inh 70, CYP2C19 inh 56
CCCCCCOc1cccc(N)c1	CYP2C19 inh 64
CN(C)c1ccc(N/C=C/C(=O)c2ccco2)cc1	none
Cc1oc2c(C)c(O)ccc2c(=O)c1-c1ccc2ccccc2n1	none
Cc1ccc2cc(C#N)c(N3CCCC3)nc2c1C	none
COc1ccccc1NS(=O)(=O)c1cccc(NC(=O)Nc2ccccc2)c1	none (no result: CYP2C9 act, CYP2C9 inh, CYP2C19 inh, CYP2C19 activ)
O=C(CN1CCN(Cc2ccc(Cl)cc2)C1=O)NCCN1CCCC1	none (no result: CYP2C9 act, CYP2C9 inh, CYP2C19 inh, CYP2C19 activ)
COCCn1c(SCC(=O)c2ccccc2)nc2c(c1=O)SC(C)C2 (centres undefined)	CYP2C9 inh 95.7, CYP2C19 inh 91.0
Cc1ccc(S(=O)(=O)N(C)c2ccc(N)cc2)cc1	CYP2C9 act 2.2, CYP2C19 inh 94
CCCc1nnc(NC(=O)CCC(=O)N2CCCCC2CC)s1 (centres undefined)	none
O=S(=O)(C=C(c1ccccc1)c1ccccc1)c1ccccc1	CYP2C19 inh 65.9
C/C(N)=C(/C#N)C(=O)COC(=O)C1CCC(C(C)(C)C)CC1 (centres undefined)	CYP2C9 inh 84, CYP2C19 inh 90
O=C(CSc1ccc(Cl)cc1)Nc1cccc(NC(=O)c2ccco2)c1	CYP2C9 inh 77
COc1ccc(Cl)cc1Nc1nc(-c2sc(NC(=O)c3ccccc3)nc2C)cs1	CYP2C9 inh 68
COc1ccc(C2=Nn3c(nnc3-c3ccncc3)SC2)cc1OC	CYP2C9 inh 60.6
Nc1nc(SCc2ccc(Cl)cc2)[nH]c(=O)c1-c1ccccc1	none (no result: CYP2C9 act, CYP2C9 inh, CYP2C19 inh, CYP2C19 activ)
CCSc1nnc(-c2cccc(S(=O)(=O)N(C)C)c2)n1-c1cc(OC)ccc1OC	CYP2C9 inh 84, CYP2C19 inh 70 (no result: Measles CPE)
CCc1ccc(N(C(=O)CNC(=O)c2cccs2)C(C(=O)NC(C)(C)C)c2cc(OC)c(OC)c(OC)c2)cc1 (centres undefined)	none
Cc1sc(-c2ccncc2)nc1OC(=O)c1ccc(Cl)cc1	CYP2C9 inh 88, CYP2C19 inh 90
CC1CCN(C(=O)CSc2nnc(CN3CCOCC3)n2-c2ccccc2)CC1	none
COCCCn1c(C)nc2c(c1=O)c1nc3ccccc3nc1n2CCc1ccccc1	CYP2C9 inh 79.6
Clc1ccc(CSc2nc3ccncc3[nH]2)cc1	CYP2C9 inh 89, CYP2C19 inh 98
O=C(COC(=O)c1ccc(Cl)c(S(=O)(=O)N2CCc3ccccc3C2)c1)Nc1ncc(Cl)cc1Cl	none (no result: CYP2C9 act, CYP2C9 inh, CYP2C19 inh, CYP2C19 activ)
O=C(Cn1cccc1)Nc1ccc(OC(F)(F)F)cc1	CYP2C19 inh 51.4
CCOC(=O)C1=C(C)NC(C)=C(C(=O)OC)C1c1cccc(Cl)c1Cl (centres undefined)	none (no result: CYP2C9 act, CYP2C9 inh, CYP2C19 inh, CYP2C19 activ)
CC(=O)N1CCN(c2nc(C)nc3sc4c(c23)CCC(C)C4)CC1 (centres undefined)	CYP2C9 inh 86, CYP2C19 inh 83
CCOc1ccc(S(=O)(=O)NCCC(=O)OC(C)C(=O)N2CCc3ccccc32)cc1 (centres undefined)	CYP2C9 act 2.1, CYP2C19 inh 50, Measles CPE 54
COc1ccc(-n2nc3c(c2NC(=O)c2c(F)cccc2Cl)CS(=O)C3)cc1 (centres undefined)	none
CC(=C1C(=O)c2ccccc2C1=O)N1CCC(C(N)=O)(N2CCCCC2)CC1	none
